Measurements reported in PubChem BioAssay.
Several values for one entry are separate records, joined by “and”; a condition that tells them apart may be missing. Identical values can stand only once. Activity calls are given as the source filed them.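 How the source made its calls, unless noted: active means inhibition at or above 50% relative to wild type and mutant plate controls; inactive means inhibition below 50%.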

How the values were obtained:
[1] = inhibitors of TNFa-induced NFkB p65 translocation, primary screen, imaging, HUVEC, MLSMR starter and 10KST1 sets (AID 438;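 active means inhibition above 20% together with a positive visual image hit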;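 further: compound added about 3h40 before a 20 min TNFalpha stimulation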;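 on inhibition: signal is the nuclear over cytoplasmic p65 intensity ratio per well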); settings: HUVEC TNFa-induced p65 nuclear translocation; cell count: measured here: nuclei count (cytotoxicity indicator), at 2.08 µM; inhibition: at 2 µM, stronger effect = higher value, 0% TNFa-plus-vehicle, 100% no-TNFa wells
[2] = reduction of polyQ htt aggregates in cells – imaging, exon1htt(103Q)mCFP cells, high-content imaging, primary screen (AID 483;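 active means visual image review flags a hit and inhibition of aggregation exceeds 20%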;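 further: compound exposure lasted 3 days before fixation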;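 on nuclei count: percent of the per-plate median nuclei count of sample wells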); settings: exon1htt(103Q)mCFP cell line, aggregate imaging, at 2 µM; inhibition of aggregation: stronger effect = higher value; nuclei count: measured here: cell count, toxicity
[3] = endothelial E-selectin expression blockers – imaging, HUVEC, immunofluorescence, MLSMR starter and 10KST1 sets, primary screen (AID 487;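 active means visually confirmed hit in the image check and inhibition above 20%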;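 on inhibition: signal is fraction of cell area covered by stained E-selectin grains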;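 on nuclei count: 100% = median nuclei count of all wells on the same plate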); settings: HUVEC TNFalpha-induced E-selectin immunofluorescence imaging, at 2 µM; inhibition: stronger effect = higher value; nuclei count: measured here: cell number, toxicity
[4] = Primary imaging screen for DUSP6 inhibitors that restore phospho-Erk in transfected HeLa cells, chemical complementation (AID 609;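 active means compounds giving at least 50% inhibition in the cell-based MKP-3 phosphatase rescue imaging test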;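 on inhibition: phospho-Erk level distribution per well compared with pooled transfected vehicle control wells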); settings: HeLa MKP-3 transfected, phospho-Erk imaging KS statistic, at 10 µM, cells stimulated with TPA for 15 min
[5] = molecular target: Dual specificity protein phosphatase 6 (Homo sapiens) (UniProt Q16828); assay: as above; settings: HeLa MKP-3 transfected, phospho-Erk imaging KS statistic; at 10 µM; stronger effect = higher value; cells stimulated with TPA for 15 min
[6] = molecular target: Voltage-gated potassium channel subunit beta-2 (Rattus norvegicus) (UniProt P62483); assay: inhibitors of rat Kvbeta2 reductase activity – biochemical, NADPH fluorescence, primary screen (AID 622;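 active means fluorescence slope higher than the sample average by over 3 SD, cut at about -0.22 in these data, passing the limit was not always enough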;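 further: slope of raw intensity against log time taken from 70 to 1610 s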); settings: recombinant KvBeta, 4-cyanobenzaldehyde reduction, at 10 µM, stronger effect = higher value
[7] = molecular target: Voltage-gated potassium channel subunit beta-2 (Rattus norvegicus) (UniProt P62483); assay: enhancers of rat Kvbeta2 NADPH turnover – biochemical, NADPH fluorescence, primary screen (AID 623;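 active means NADPH fluorescence slope more negative than the mean of all samples by about 3 SD, 99.7% confidence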;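 further: fluorescence intensity change per second fitted from 20 to 320 s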); settings: Recombinant KvBeta, NADPH fluorescence decrease slope, 10 min; at 10 µM; stronger effect = lower value
[8] = molecular target: Alpha-2C adrenergic receptor (Homo sapiens) (UniProt P18825); assay: compounds altering alpha2C-coupled GIRK flux – cell-based, HEK293 alpha2C/GIRK1/2, thallium flux, primary screen (AID 624;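 active means fluorescence slope after compound addition differing from the mean of all screened samples at 99.7% confidence, in either direction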;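 further: slope of fluorescence ratio to pre-addition baseline per second over 15 to 24 s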); settings: thallium flux BTC fluorescence, at 10 µM, actives lie on both sides
[9] = inhibitors of larval lipid processing in zebrafish, primary screen, whole organism, PED6 fluorescence, gall bladder and intestine (AID 686;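 active means a full or partial loss of lipid-probe fluorescence in the fish gall bladder, intestine or both, judged by eye; inactive means no fluorescence loss, or compound toxic to the fish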;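 further: larvae 5 to 7 days old with five fish per well; signal comes from phospholipase A2 cleavage of quenched PED6 carried via bile; overnight exposure to compound and PED6 before scoring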); settings: Zebrafish larvae PED6 lipid processing, fluorescence scoring; screened at 20 µM (by protocol)
[10] = loss of swimming-algae plug formation – whole organism, Chlamydomonas reinhardtii, WT vs cilia-less mutant, absorbance, 96-well, primary screen (AID 463189); settings: Chlamydomonas reinhardtii gravitaxis, OD600 absorbance, 2 days; at 10 µM; stronger effect = higher value;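 further: 0% = wild type cc124 cells in DMSO and 100% = ciliumless bld1 mutant cells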
[11] = blockers of RIG-like receptor reporter activation – cell-based, Sendai virus stimulus, luciferase, 10K MLSCN set, TLR/RLR signaling modifier project, primary screen (AID 602276;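 active means inhibition at or above 50% at 10 µM; inactive means inhibition below 50%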;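 further: firefly luciferase from ISG56 promoter only with Renilla not read in this screen; 0% = Sendai virus plus DMSO and 100% = medium plus DMSO without virus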); settings: HEK293 RL24 IRF3 luciferase reporter, at 10 µM, stronger effect = higher value
[12] = TLR3 IRF3 reporter activation blockers – cell-based, poly I:C stimulus, luciferase, 10K MLSCN set, primary screen (AID 602277;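 active means inhibition of the reporter signal at or above 50%; inactive means inhibition below 50%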); settings: HEK293-TLR3 RL24 IRF3 luciferase reporter, at 10 µM, stronger effect = higher value
[13] = molecular target: Muscarinic acetylcholine receptor M4 (Homo sapiens) (UniProt P08173); assay: M4-linked GIRK flux change, two-sided – cell-based, HEK293 M4/GIRK, thallium flux, BTC-AM, M4 allosteric agonist project, primary screen (AID 625;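 active means fluorescence slope after compound addition differing from the mean of all tested samples at 99.7% confidence, mostly higher but some lower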;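 further: thallium influx through GIRK channels coupled to M4 in HEK293 cells with BTC-AM dye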); settings: at 10 µM, actives lie on both sides
[14] = measured here: cell density z-score
[15] = measured here: nuclear c-Myc green intensity z-score
[16] = measured here: nuclear pErk red intensity z-score, stronger effect = higher value

Alpha-2C adrenergic receptor (Homo sapiens), sequence (P18825 whole entry, looked up): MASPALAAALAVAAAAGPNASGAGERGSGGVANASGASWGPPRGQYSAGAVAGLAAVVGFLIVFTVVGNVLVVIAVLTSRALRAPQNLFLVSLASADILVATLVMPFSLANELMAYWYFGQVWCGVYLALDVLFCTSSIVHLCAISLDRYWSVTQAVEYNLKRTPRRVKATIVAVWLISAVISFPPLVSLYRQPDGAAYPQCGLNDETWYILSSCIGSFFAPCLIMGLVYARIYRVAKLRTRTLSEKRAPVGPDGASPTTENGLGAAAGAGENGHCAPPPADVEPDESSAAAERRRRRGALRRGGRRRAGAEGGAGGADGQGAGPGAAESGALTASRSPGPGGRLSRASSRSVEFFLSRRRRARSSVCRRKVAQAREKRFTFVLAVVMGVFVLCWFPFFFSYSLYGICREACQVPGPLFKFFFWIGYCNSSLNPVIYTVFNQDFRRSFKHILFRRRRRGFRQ
Dual specificity protein phosphatase 6 (Homo sapiens), sequence (Q16828 whole entry, looked up): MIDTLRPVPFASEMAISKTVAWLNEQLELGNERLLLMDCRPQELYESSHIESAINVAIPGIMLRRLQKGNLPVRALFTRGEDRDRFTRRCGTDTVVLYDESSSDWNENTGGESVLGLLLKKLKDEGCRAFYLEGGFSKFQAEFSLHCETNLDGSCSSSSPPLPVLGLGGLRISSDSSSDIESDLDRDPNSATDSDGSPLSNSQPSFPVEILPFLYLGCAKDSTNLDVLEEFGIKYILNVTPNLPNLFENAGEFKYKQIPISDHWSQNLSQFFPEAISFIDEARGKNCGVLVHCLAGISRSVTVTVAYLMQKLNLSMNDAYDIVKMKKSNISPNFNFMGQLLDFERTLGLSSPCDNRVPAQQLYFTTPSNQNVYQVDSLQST
Voltage-gated potassium channel subunit beta-2 (Rattus norvegicus), sequence (P62483 whole entry, looked up): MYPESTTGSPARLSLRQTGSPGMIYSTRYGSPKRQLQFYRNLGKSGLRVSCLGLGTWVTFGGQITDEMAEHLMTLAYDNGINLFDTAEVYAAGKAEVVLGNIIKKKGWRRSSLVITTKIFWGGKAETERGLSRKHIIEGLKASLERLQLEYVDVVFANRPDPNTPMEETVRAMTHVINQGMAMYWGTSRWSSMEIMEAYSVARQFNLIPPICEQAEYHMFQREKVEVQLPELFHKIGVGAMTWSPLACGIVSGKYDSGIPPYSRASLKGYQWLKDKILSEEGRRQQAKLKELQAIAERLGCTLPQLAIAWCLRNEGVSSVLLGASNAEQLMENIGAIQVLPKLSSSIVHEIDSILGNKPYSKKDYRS
Muscarinic acetylcholine receptor M4 (Homo sapiens), sequence (P08173 whole entry, looked up): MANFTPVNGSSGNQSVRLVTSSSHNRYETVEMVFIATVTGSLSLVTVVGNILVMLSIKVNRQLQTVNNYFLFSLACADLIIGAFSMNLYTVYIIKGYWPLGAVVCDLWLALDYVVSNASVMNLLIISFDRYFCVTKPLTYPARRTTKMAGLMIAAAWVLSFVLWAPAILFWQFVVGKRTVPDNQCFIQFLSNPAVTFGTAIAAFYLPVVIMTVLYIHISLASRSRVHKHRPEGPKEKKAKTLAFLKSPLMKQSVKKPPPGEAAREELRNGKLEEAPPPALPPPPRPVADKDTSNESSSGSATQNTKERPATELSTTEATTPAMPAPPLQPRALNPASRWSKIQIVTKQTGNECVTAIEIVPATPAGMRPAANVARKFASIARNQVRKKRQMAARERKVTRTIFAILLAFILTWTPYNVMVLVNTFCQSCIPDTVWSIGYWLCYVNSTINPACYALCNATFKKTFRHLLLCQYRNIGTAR

SMILES | cell count [1] | inhibition [1] | inhibition of aggregation [2] | nuclei count [2] | inhibition [3] | nuclei count [3] | z-score [4, 14] | z-score [4, 15] | z-score [4, 16] | inhibition [5] | fluorescence slope [6] | NADPH fluorescence slope [7] | slope [8] | outcome [9] | inhibition [10] | inhibition [11] | inhibition [12] | fluorescence slope [13]
C[C@]12CC[C@@H]3c4ccc(O[C@@H]5O[C@H](C(=O)O)[C@@H](O)[C@H](O)[C@H]5O)cc4CC[C@H]3[C@@H]1C[C@@H](O)[C@@H]2O | 606 | -2.6% (inactive) | -0.5% (inactive) | 90.1% | -146% (inactive) | 127% | 0.0825 | -0.52 | -0.309 | 1.48% (inactive) | -0.487 (inactive) | -4.1e-05 (inactive) | 0.00431 (inactive) | inactive | -2.21% (inactive) | 15% (inactive) | 32.3% (inactive) | 
COc1cc([C@@H]2c3cc4c(cc3[C@H](O)[C@H]3COC(=O)[C@H]23)OCO4)cc(OC)c1OC | 436 | 21.5% (active) | -118% (inactive) | 1.5% | -226% (inactive) | 86.2% | 0.542 | -0.666 | -0.822 | -6.41% (inactive) | -0.472 (inactive) | -0.000104 (inactive) | 0.00519 (inactive) | inactive | 0.865% (inactive) | 33.7% (inactive) | 81.6% (active) | 
O=C(c1cccc2ccccc12)N1CCC(N2CCN(c3ccccc3)CC2)CC1 | 373 | -1.4% (inactive) | 12.1% (inactive) | 95.9% | -64.1% (inactive) | 81.4% | 0.565 | 1.38 | -0.642 | 13.2% (inactive) | -0.528 (inactive) | -1.2e-05 (inactive) | 0.00499 (inactive) | inactive | 29.4% (inactive) | 4.24% (inactive) | 21.4% (inactive) | 
Cn1c(=O)n(CCC(=O)O)c2ccccc21 | 429 | -3.4% (inactive) | 7.9% (inactive) | 96.9% | -65.4% (inactive) | 159% | -0.862 | -1.01 | 0.787 | -9.7% (inactive) | -0.405 (inactive) | -5.3e-05 (inactive) | 0.00491 (inactive) | inactive | 1.78% (inactive) | 16.2% (inactive) | 22.9% (inactive) | 
CCNC(=O)N(C)c1nncnc1C(=O)NC | 435 | -12.6% (inactive) | 6.9% (inactive) | 105% | -11.1% (inactive) | 105% | 0.426 | 0.386 | 0.174 | 2.92% (inactive) | -0.505 (inactive) | -4.4e-05 (inactive) | 0.00736 (inactive) | inactive | 35.2% (inactive) | 18.1% (inactive) | 22.2% (inactive) | 
Cc1cc(C)nc(NC(=O)c2ccc(OC(C)C)cc2)n1 | 520 | -2.7% (inactive) | -1.7% (inactive) | 110% | -53% (inactive) | 123% | 0.524 | 1.41 | -0.231 | 17% (inactive) | -0.449 (inactive) | -4.9e-05 (inactive) | 0.00572 (inactive) | inactive | -2.45% (inactive) | -1.16% (inactive) | -12.9% (inactive) | 
CC(=O)Nc1nnc(S(N)(=O)=O)s1 | 660 | -4.8% (inactive) | -0.3% (inactive) | 93.8% | -29.7% (inactive) | 122% | -0.588 | -1.08 | 0.272 | 13.3% (inactive) | -0.462 (inactive) | -6.7e-05 (inactive) | 0.0054 (inactive) | active; no signal in intestine only | 0.808% (inactive) and -5.65% (inactive) | -14.2% (inactive) | 1.99% (inactive) | 
NC(Cc1ccc(Oc2ccc(O)cc2)cc1)C(=O)O (stereo unspecified) | 563 | -6.8% (inactive) | -8.1% (inactive) | 103% | -19.7% (inactive) | 103% | -0.271 | -1.56 | -0.79 | 3.45% (inactive) | -0.495 (inactive) | -5.7e-05 (inactive) | 0.00414 (inactive) | inactive | -4.82% (inactive) | 11.4% (inactive) | 24.4% (inactive) | 
CC1(C(=O)CSc2nc3ccccc3s2)CCC(=O)O1 (stereo unspecified) | 609 | -11.4% (inactive) | -14.5% (inactive) | 78.9% | -179% (inactive) | 131% | 0.414 | -1.1 | -0.368 | -4.27% (inactive) | -0.471 (inactive) | -0.000167 (inactive) | 0.00616 (inactive) | inactive | 6.36% (inactive) | 6.48% (inactive) | 21.8% (inactive) | 0.00529 (inactive)
Cc1cc(C)n(CC(=O)n2c3c(c4ccccc42)CCCC3)n1 | 515 | -6.5% (inactive) | 13.5% (inactive) | 99.3% | -92.5% (inactive) | 130% | -0.283 | 1.41 | 0.335 | -1.98% (inactive) | -0.53 (inactive) | -3.4e-05 (inactive) | 0.0062 (inactive) | inactive | -0.753% (inactive) | -7.05% (inactive) | 1.75% (inactive) | 
